The values below come from PubChem BioAssay (NCATS).

The structures appear in SMILES notation. Records with an inconclusive call do not appear. A call without a number means that no potency is given here. A number with no mark means an inactive call. The source made the active and inactive calls. Calls come from the whole dose curve; as a rule, active = well fitted cell-killing curve with a large enough effect; inconclusive = small, poorly fitted or top-dose-only effect; inactive = no such curve, though single readings can be large or run the other way.

One assay can be described thus: qHTS of pediatric cancer cell lines to identify multiple opportunities for drug repurposing: Primary screen for NB1643 cells (AID 1347099). Note: nearly all actives have a fitted effect of over 50% in size. Note: potency is the fitted concentration of half-maximal effect. The note with it: NB1643 neuroblastoma viability, CellTiter-Glo luminescence, 48 h; series mostly up to 46 µM. A digest of the protocol: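 Cells seeded at 500-1,000 cells/well in growth media, rested 5 hours at 37 degrees C, 5% CO2, then dosed; MIPE compounds at 11-point (from 0.78 nM) and NPC at 8-point (from 0.59 nM) final concentrations. Viability by CellTiter-Glo luminescence after 48 hours.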
In general terms: Quantitative high-throughput screening tests each substance at several concentrations.
In the case of `NC(Cc1ccc(Cl)cc1)C(=O)O` (stereo not drawn), the activity change, negative = cytotoxic is 9.7% [at 0.597 µM].
In the case of `CCCCCN(CCCCC)C(=O)C(CCC(=O)O)NC(=O)c1ccc(Cl)c(Cl)c1` (stereo not drawn), the Potency result is “inactive”.
For the compound `CCO/C([O-])=N/c1c[n+](N2CCOCC2)no1`, the Potency result was “inactive”.
On to `CCN(CC)CCOCCOC(=O)C1(c2ccccc2)CCCC1`, for which the Potency entry was “inactive”.
Take `CSc1ccc(C(=O)c2[nH]c(=O)[nH]c2C)cc1`: the Potency entry is “inactive”.
For `CCn1cc(C(=O)O)c(=O)c2cc3c(cc21)OCO3`, the Potency result is “inactive”.
For the compound `CC(=O)[C@@]1(O)CC[C@H]2[C@@H]3CCC4=CC(=O)CC[C@]4(C)[C@H]3CC[C@@]21C`, the Potency result is “inactive”.
As for `CN(C)CCN(Cc1cccs1)c1ccccn1`, the Potency entry was “inactive”.
Regarding `CC(C)(C)NCC(O)c1cc(O)cc(O)c1` (stereo not drawn), the Potency result is “inactive”.
`CN(C)C(=O)Oc1cccc([N+](C)(C)C)c1`: the Potency entry was “inactive”.
For `COc1ccc(CN(CCN(C)C)c2ccccn2)cc1`, the Potency result was “inactive”.
For `O=c1[nH]c(=O)n([C@H]2C[C@H](O)[C@@H](CO)O2)cc1Br`, the Potency entry was “inactive”.
With `C[C@]12C=CC(=O)C=C1CC[C@H]1[C@@H]3C[C@@H](O)[C@](O)(C(=O)CO)[C@@]3(C)C[C@H](O)[C@@]12F`, the Potency entry is “inactive”.
Consider `CNCCCN1c2ccccc2CCc2ccccc21`, for which the Potency entry is “inactive”.
Still for that read-out and setting: in the case of `CCCNC(C)C(=O)Nc1ccccc1C` (stereo not drawn) it was “inactive”; in that of `CC(N=C(NC#N)Nc1ccncc1)C(C)(C)C` (stereo not drawn), “inactive”.
For `CC(=O)[C@]1(O)Cc2c(O)c3c(c(O)c2[C@@H](O[C@H]2C[C@H](N)[C@H](O)[C@H](C)O2)C1)C(=O)c1ccccc1C3=O`, the Potency was 0.376 µM (active).
As to `NC/C=C/C(=O)O`, the Potency result is “inactive”.
Take `Nc1c2c(nc3ccccc13)CCCC2O` (stereo not drawn): the Potency entry is “inactive”.
Regarding `OCCN1CCN(CCCN2c3ccccc3C=Cc3ccccc32)CC1`, the Potency entry was “inactive”.
On to `Cc1cccc(C)c1NC(=O)C(C)N` (stereo not drawn), for which the Potency result is “inactive”.
Same read-out and setting: in the case of `CCNC(=O)N1CCN(CCCC(c2ccc(F)cc2)c2ccc(F)cc2)CC1` it was “inactive”; in that of `C[C@]12CCC(=O)C=C1CC[C@@H]1[C@@H]2C(=O)C[C@@]2(C)[C@H]1CC[C@]2(O)C(=O)CO`, “inactive”; in that of `COc1cc(Cc2cnc(N)nc2N)cc(OC)c1OC`, “inactive”.
Take `CN(C)C/C=C(/c1ccc(Br)cc1)c1cccnc1`: the Potency result is “inactive”.
For `O=C1CC2(CCCC2)CC(=O)N1CCCCN1CCN(c2ncccn2)CC1`, the Potency result was “inactive”.
Take `Cc1nnc(SCC2=C(C(=O)O)N3C(=O)[C@@H](NC(=O)Cn4cnnn4)[C@H]3SC2)s1`: the Potency entry is “inactive”.
On the same count and under the same terms, in the case of `CN/C(=C\[N+](=O)[O-])NCCSCc1ccc(CN(C)C)o1` it was 37.6 µM (active); in that of `CC1=NS(=O)(=O)c2cc(Cl)ccc2N1`, “inactive”; in that of `O=C(O)CCCCCCCC(=O)O`, “inactive”.
As to `CCN(CC)CC(=O)Nc1c(C)cccc1C`, the Potency result is “inactive”.
As to `NC1=NCC2c3ccccc3Cc3ccccc3N12` (stereo not drawn), the Potency result was “inactive”.
Take `Cc1scc2c1N(C(=O)CN1CCN(C)CC1)c1ccccc1NC2=O`: the Potency entry was “inactive”.
On to `CCCOc1ccccc1-c1nc2n[nH]nc2c(=O)[nH]1`, for which the Potency entry was “inactive”.
For `CN(C)CCOC(=O)COc1ccc(Cl)cc1`, the Potency entry is “inactive”.

The next assay in a line: qHTS of pediatric cancer cell lines to identify multiple opportunities for drug repurposing: Primary screen for LAN-5 cells (AID 1347100). The note with it: LAN-5 neuroblastoma viability, CellTiter-Glo luminescence, 48 h; series mostly up to 46 µM. A digest of the protocol:
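Viability after 48 h compound treatment at 37C, 500-1,000 cells/well, read as ATP luminescence with CellTiter-Glo. Primary screens used 11-point (MIPE, 0.78 nM-46 µM) or 8-point (NPC, 0.59 nM-46 µM) final concentrations; follow-up screens used 11-point dilutions.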
Consider `CCCCCN(CCCCC)C(=O)C(CCC(=O)O)NC(=O)c1ccc(Cl)c(Cl)c1` (stereo not drawn), for which the Potency entry is “inactive”.
Still for that read-out and setting: in the case of `CSc1ccc(C(=O)c2[nH]c(=O)[nH]c2C)cc1` it was “inactive”; in that of `CCn1cc(C(=O)O)c(=O)c2cc3c(cc21)OCO3`, “inactive”; in that of `CC(=O)[C@@]1(O)CC[C@H]2[C@@H]3CCC4=CC(=O)CC[C@]4(C)[C@H]3CC[C@@]21C`, “inactive”.
With `CN(C)CCN(Cc1cccs1)c1ccccn1`, the Potency result was “inactive”.
In the case of `CC(C)(C)NCC(O)c1cc(O)cc(O)c1` (stereo not drawn), the Potency entry is “inactive”.
With `O=c1[nH]c(=O)n([C@H]2C[C@H](O)[C@@H](CO)O2)cc1Br`, the Potency result was “inactive”.
Still for that read-out and setting: in the case of `C[C@]12C=CC(=O)C=C1CC[C@H]1[C@@H]3C[C@@H](O)[C@](O)(C(=O)CO)[C@@]3(C)C[C@H](O)[C@@]12F` it was “inactive”.
With `CNCCCN1c2ccccc2CCc2ccccc21`, the Potency entry is “inactive”.
Same read-out and setting: in the case of `CCCNC(C)C(=O)Nc1ccccc1C` (stereo not drawn) it was “inactive”; in that of `CC(N=C(NC#N)Nc1ccncc1)C(C)(C)C` (stereo not drawn), “inactive”; in that of `NC/C=C/C(=O)O`, “inactive”.
As for `OCCN1CCN(CCCN2c3ccccc3C=Cc3ccccc32)CC1`, the Potency result is “inactive”.
For the compound `CCNC(=O)N1CCN(CCCC(c2ccc(F)cc2)c2ccc(F)cc2)CC1`, the Potency result is “inactive”.
Regarding `C[C@]12CCC(=O)C=C1CC[C@@H]1[C@@H]2C(=O)C[C@@]2(C)[C@H]1CC[C@]2(O)C(=O)CO`, the Potency entry was “inactive”.
For the compound `O=C1CC2(CCCC2)CC(=O)N1CCCCN1CCN(c2ncccn2)CC1`, the Potency result is “inactive”.
On the same count and under the same terms, in the case of `Cc1nnc(SCC2=C(C(=O)O)N3C(=O)[C@@H](NC(=O)Cn4cnnn4)[C@H]3SC2)s1` it was “inactive”.
Same read-out and setting: in the case of `CN/C(=C\[N+](=O)[O-])NCCSCc1ccc(CN(C)C)o1` it was “inactive”; in that of `CC1=NS(=O)(=O)c2cc(Cl)ccc2N1`, “inactive”; in that of `CCN(CC)CC(=O)Nc1c(C)cccc1C`, “inactive”.
As to `NC1=NCC2c3ccccc3Cc3ccccc3N12` (stereo not drawn), the Potency entry was “inactive”.
For `Cc1scc2c1N(C(=O)CN1CCN(C)CC1)c1ccccc1NC2=O`, the Potency result was “inactive”.
For the compound `CCCOc1ccccc1-c1nc2n[nH]nc2c(=O)[nH]1`, the Potency entry is “inactive”.
